The list is not random: actives were taken first. Their share in the collection is about 19%.
DT40 TDP1 CPT: qHTS for Inhibitors of human tyrosyl-DNA phosphodiesterase 1 (TDP1): qHTS in cells in presence of CPT | AID 686979, 2013 | 12% of 420,000 active | chicken DT40 Tdp1-/-;hTDP1 cells + 20 nM CPT, ATP luminescence, 48 h | Potency, µM (doses to about 46.2 µM), without a hit: at the top dose activity change, negative = growth inhibition, actives largely listed as inhibitors; note: nearly all actives have a fitted effect of over 55% in size
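Chicken DT40 Tdp1-/- cells stably complemented with human TDP1 were seeded at 400 cells/well in medium containing 20 nM camptothecin, exposed to pin-transferred compounds, and grown at 37 °C for at least 48 hr. Viability was read as ATP luminescence.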
DT40 TDP1 no CPT: qHTS for Inhibitors of human tyrosyl-DNA phosphodiesterase 1 (TDP1): qHTS in cells in absence of CPT; DT40 Tdp1-/- hTDP1 cells, no CPT, ATP luminescence, 48 h; Potency, µM (titrated, usually from 46.2 µM), for inactives: at the highest dose activity change, negative = growth inhibition, usual class: inhibitors; 15% of 420,000 active; note: nearly all actives have a fitted effect of over 55% in size
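Luminescent ATP content (CellTiter-Glo) served as the growth readout. Knockout chicken DT40 cells expressing human TDP1 were exposed to compounds without camptothecin for a minimum 48 hr at 37 °C.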
KB-3-1 cytotox: qHTS assay for MDR1-selective chemotherapeutics: Primary screen using the parental adenocarcinoma cell KB-3-1; 1.4% of 400,000 active; Potency, µM (top dose mostly 46.1 µM), most hits filed as cytotoxic; KB-3-1 viability, CellTiter-Glo ATP luminescence, 72 h; AID 1347075, 2019; note: nearly all actives have a fitted effect of over 60% in size
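KB-3-1 parental drug-naive adenocarcinoma cells in DMEM/10% FBS, incubated 72 h at 37 C with pin-transferred compounds across a concentration series. Viability by CellTiter-Glo luminescence; concentration-response curves fitted after normalization.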
HT1080 IDH1KD tx: qHTS for induction of synthetic lethality in tumor cells producing 2HG: qHTS for the HT-1080-IDH1KD cell line. 2% of 360,000 active. HT-1080 IDH1 knockdown viability, ATP luminescence, 48 h. Potency, µM (series often up to 46.1 µM), for the others: at the top dose activity, negative = toxicity, most hits filed as cytotoxic;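 note: 0% = DMSO wells and -100% = cell-free medium wells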
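Assay cells: HT-1080 with IDH1 knockdown, 750 per well, RPMI/5% FBS. Exposure: 48 h at 37 °C following 2 h pre-incubation. Read: CellTiter-Glo luminescence; fitted concentration-response, curve class assigned.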
HT1080-NT tox: qHTS for induction of synthetic lethality in tumor cells producing 2HG: qHTS for the HT-1080-NT fibrosarcoma cell line; HT-1080-NT fibrosarcoma viability, CellTiter-Glo ATP luminescence, 48 h; Potency, µM (highest dose often 46.1 µM), for inactives: at the highest dose activity, negative = less viability, actives largely listed as cytotoxic; 1.6% of 360,000 active;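 note: NT is the 2HG producing partner of a matched IDH1 knockdown line; 0% = DMSO-treated cells and -100% = media-only wells without cells; nearly all actives have a fitted effect of over 55% in size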
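Compounds were tested in concentration-response format on HT-1080-NT cells for 48 hours at 37 degrees C. Cell viability came from CellTiter-Glo luminescence; curves were classified by r2, response magnitude and activity.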
KB-V1 MDR tox: qHTS assay for MDR1-selective chemotherapeutics: Primary screen using the drug-selected MDR subline cells KB-V1; AID 1347076, 2019; KB-V1 MDR cells viability, CellTiter-Glo, 72 h; Potency, µM (series often up to 46.1 µM), usual class: cytotoxic; 3.4% of 400,000 active; note: nearly all actives have a fitted effect of over 60% in size
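Drug-selected KB-V1 cells, grown in DMEM lacking phenol red with 10% FBS, receive compound titrations; after three days at 37 degrees C, surviving cell ATP is quantified by CellTiter-Glo luminescence and responses normalized and curve-fitted.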
* = called active by the depositor; i = inactive; u = inconclusive; x = no result shown; ! = not active in a repeat; [ ] = remark or other dose. Calls come from the whole dose curve; as a rule, active = well fitted curve in the direction sought with a large enough effect; inconclusive = small, poorly fitted or top-dose-only effect, or another doubt; inactive = no such curve, though single readings can be large; an effect the other way counts as inactive or inconclusive. Unless noted, % is set by controls: 0 for no effect and ±100 for the full control effect; potency is the fitted concentration of half-maximal effect.

SMILES | DT40 TDP1 CPT | DT40 TDP1 no CPT | KB-3-1 cytotox | HT1080 IDH1KD tx | HT1080-NT tox | KB-V1 MDR tox
O=C(NCC(c1ccccc1)c1ccccc1)c1nn(-c2ccccc2Cl)nc1CO | u | 23µM* | x | x | x | x
Cc1cccc(OCC(=O)Nc2ccc(C(=O)Nc3ccccc3C(=O)O)cc2)c1C | -23% | -22% | i | 1% | 0% | i
O=c1oc2ccccc2c(Nc2ccccc2)c1[N+](=O)[O-] | -2% | u | i | -17% | -18% | i
O=C(Nc1nnc(-c2cccs2)o1)c1cccc(C(F)(F)F)c1 | 5.2µM* | 5.2µM* | i | u | u | i
C[n+]1ccc(/C=C/c2ccc3c(c2)OCO3)c2ccccc21 | 2% | -14% | u | x | x | i
C=CCNC(=O)COc1ccc(N(C)S(=O)(=O)c2ccc(NC(C)=O)cc2)cc1 | -2% | -25% | i | 1% | 5% | i
CCn1c2ccccc2c2cc(/C=C3\C=Cc4ccccc43)ccc21 | -20% | u | i | x | x | i
O=C(CN1C(=O)S/C(=C\c2ccccc2)C1=O)NC1CCS(=O)(=O)C1 (configuration not stated) | -2% | -11% | i | -1% | 2% | i
O=C(Nc1cc(F)cc(F)c1)c1ccc(NCCCN2CCCCCC2)c([N+](=O)[O-])c1 | u | u | i | u | u | u
Clc1ccc(CN(CCCNc2ncnc(NCCCc3cnc[nH]3)n2)c2ccc(Br)cn2)cc1Cl | x | x | u | x | x | i
O=C(COc1ccc(Br)cc1)c1ccc2c(c1)CCCC2 | u | 23µM* | i | 8% | -2% | i
CCCn1c(=O)n(C)c(=O)c2c(SCC(=O)NCC(c3ccccc3)N(C)C)nc(CC(C)C)nc21 (configuration not stated) | 21µM* | 18µM* | i | -2% | 0% | u
O=C(CCSc1nc(-c2ccco2)cc(C(F)(F)F)n1)NCc1ccccn1 | -28% | -20% | i | 14% | 7% | i
Cc1ccc(CNC(=O)C2c3ccccc3C(=O)N(C)C2c2c[nH]c3ccccc23)o1 (configuration not stated) | 21µM* | 15µM* | i | 2% | -1% | u
COc1cc(OC)cc(C(=O)NCC2CCCN(C(=O)c3csc(C)n3)C2)c1 (configuration not stated) | -2% | 9% | i | -4% | 0% | i
NC(=S)Nc1cc(Cl)cc(Cl)c1 | u | u | i | -10% | -3% | i
Cn1cccc1C(=O)N1CCC2(CCCN(c3cccc(-c4ccccc4)c3)C2)CC1 | u | 13µM* | x | x | x | x
S=C(S)O[C@@H]1C[C@@H]2C[C@H]1[C@@H]1CCC[C@H]21 | -30% | -21% | x | x | x | x
Cc1c2cnn(-c3ccccc3)c(=O)c2c(C)n1CCCC(=O)Nc1cc(F)ccc1F | -14% | u | i | x | x | i
CC(C)(C)C1CCC(OC(=O)CN2CCOCC2)CC1 (configuration not stated) | -11% | -5% | i | 0% | 2% | i
CCCCCN1C(C(=O)c2ccccc2)=C(NC(=O)c2ccc(C)cc2)c2ccccc2S1(=O)=O | 18µM* | 16µM* | u | x | x | i
CCC(=O)Nc1ccc(C(=O)CSc2nnc(-c3ccc(NS(=O)(=O)CC)cc3)o2)cc1OC | 1.6µM* | 1.2µM* | i | -7% | -11% | i
O=c1oc2ccccc2c(Nc2cc3ccccc3cc2O)c1[N+](=O)[O-] | 5.8µM* | 5.8µM* | 15µM* | u | u | u
Cc1ccc(NC(=S)NCCC2=CCCCC2)cc1 | u | 23µM* | i | -11% | 0% | u
Cc1cc2nc(-c3nnnn3C3CCCCC3)c(=O)[nH]c2cc1C | -43% | u | i | 10% | 15% | u
SMILES | DT40 TDP1 CPT | DT40 TDP1 no CPT | KB-3-1 cytotox | HT1080 IDH1KD tx | HT1080-NT tox | KB-V1 MDR tox
COCCNCCOc1ccc(C)cc1[N+](=O)[O-] | 17% | 0% | i | 15% | 4% | i
Cc1ccc(C2CC(c3ccco3)n3ncnc3N2)cc1 (configuration not stated) | -94% | -22% | i | 0% | 8% | i
C=C1CC2C(CCC3(C)C2CCC3(O)C(C)=O)C2(C)CCC(=O)C=C12 (configuration not stated) | u | 26µM* | 21µM* | -29% | u | 21µM*
Cc1nc2c(cnn2-c2ccccc2Cl)c(=O)n1-c1ccc(C(C)C)cc1 | u | 21µM* | u | -16% | 0% | u
COC(=O)c1cc(C)nc2c1c(=O)nc(SCc1cccc(C(F)(F)F)c1)n2C1CC1 | -5% | 3% | i | x | x | i
O=C(NCc1ccco1)c1cc(-c2ccco2)on1 | 23µM* | u | i | 1% | -2% | i
Cc1ccc(SCC(=O)OCC(=O)N(CC(C)C)c2c(N)n(Cc3ccccc3)c(=O)[nH]c2=O)c(C)c1 | u | u | i | 23µM* | u | i
CC(=O)NC(c1cccc(F)c1)c1nc(-c2ccccc2)cs1 (configuration not stated) | u | -28% | i | 2% | 3% | u
CCc1ccc2nc(SCC(=O)N3CCCCC3)c(C#N)cc2c1 | u | u | i | -14% | -1% | u
CC(C)COc1ccc(-c2nn(-c3ccccc3)cc2/C=C2/SC(=S)N(CC(=O)O)C2=O)cc1 | u | 9.2µM* | i | 1% | 3% | i
CSc1nnc(-c2sc3cc(C(F)(F)F)cnc3c2-c2ccccc2)n1C | 4.6µM* | 16µM* | 6.5µM* | -27%[9.24 µM] | u | 3.7µM*
CCC(C)Nc1nc2c(c(=O)n(C)c(=O)n2C)n1Cc1ccc(Cl)cc1 (configuration not stated) | 13µM* | 23µM* | i | -18% | -12% | u
